# In PubChem BioAssay:
# Where “and” joins values, the source holds several entries; their conditions need not be identical. Equal entries are not always repeated. Calls of active or inactive are those of the source. Rule as the data show it, unless noted: active = inhibition above about 80%; inactive = the rest.
# How the values were obtained:
# [1] = compounds altering viability of human ES cells (AID 493140; call rule not given here;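 also: cells exposed to compounds for four days before counting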); settings: human embryonic stem cell survival screen; stronger effect = higher value
# [2] = P. berghei load reduction in hepatocytes – cell-based, HepG2, luciferase luminescence, HepG2 viability, primary screen (AID 624349; in the data active = parasite load remaining mostly below about 12%, no sharp cut-off; inactive = mostly above about 10%;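 also: 100% = mean of DMSO negative control wells on the same plate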); settings: P. berghei liver stage in HepG2, luciferase luminescence, concentration not given here; parasite load remaining: stronger effect = lower value; viability: measured here: HepG2 viability without parasites
# [3] = viability loss with induced miR-34 in A549 – imaging, A549 dox-inducible miR-34, nuclei and caspase counts, primary screen (AID 1347080;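 active = compounds whose cell count with miR-34 switched on is under 0.7 times the count with it off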); settings: A549 miR-34 inducible, Hoechst nuclei count, 48 h
# [4] = MELAS cybrid and Rieske KO viability enhancers – cell-based, MELAS cybrids, Rieske KO mouse fibroblasts, CellTiter-Glo, primary screen (AID 1508586;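 active = mean z-score across replicates of 1.96 or higher in either the MELAS or the Rieske mutant cell line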;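 also: z relative to plate mean and SD of compound and empty wells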); settings: low glucose
# [5] = growth inhibition, single agent or in combination, cell-based, chromothripsis tumors, cisplatin or BGB combos (AID 1671449); settings: LFS_MB_P medulloblastoma cells;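 also: cells exposed for 96 hours; 0% = vehicle DMSO and 100% = killing by high DMSO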
# [6] = growth inhibition, single agent and combos, cell-based, chromothripsis tumors, cisplatin or BGB combos (AID 1671450); settings: HDN33 neuroblastoma cells, stronger effect = higher value;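 also: cells exposed to compound for four days; 0% = vehicle DMSO and 100% = cell killing by high DMSO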
# [7] = growth inhibition, single agents and combos, ICB984, cell-based, cisplatin or BGB combos, synergistic combos for chromothripsis tumors (AID 1671451; call rule not given here;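 also: cells exposed for 96 hours before readout; 0% = vehicle DMSO and 100% = killing by high DMSO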); settings: ICB984 medulloblastoma cells, drug combinations, stronger effect = higher value
# [8] = growth inhibition, single agents and combos, LFS_MB_1R, cell-based, cisplatin or BGB combos, synergistic combos for chromothripsis tumors (AID 1671452); settings: LFS_MB_1R medulloblastoma cells, stronger effect = higher value;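 also: cells exposed for 96 hours before readout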
# [9] = growth inhibition, single agents and combos, HTB85, cell-based, BGB or cisplatin IC20 combos, synergistic combos for chromothripsis tumors (AID 1671453); settings: HTB85 osteosarcoma cells, drug combinations, stronger effect = higher value;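 also: cells exposed for 96 hours before readout; 0% = vehicle DMSO and 100% = high DMSO killing control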
# [10] = growth inhibition, single agents and combos, CRL2098, cell-based, BGB or cisplatin IC20 combos, synergistic combos for chromothripsis tumors (AID 1671454); settings: CRL2098 osteosarcoma cells, drug combinations, stronger effect = higher value;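 also: cells exposed for 96 h before readout; 0% = vehicle DMSO and 100% = killing by high DMSO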
# [11] = growth inhibition, single agents and combos, HD-MB03, cell-based, BGB or cisplatin IC20 combos, synergistic combos for chromothripsis tumors (AID 1671455; in the data active = inhibition above about 83%;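 also: 0% = vehicle DMSO and 100% = high DMSO as cytotoxic control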); settings: HD-MB03 medulloblastoma cells, stronger effect = higher value
# [12] = growth inhibition, single agents and combos, UWB1.289, cell-based, BGB or cisplatin combos, synergistic combos for chromothripsis tumors (AID 1671456); settings: UWB1.289 ovarian carcinoma cells, stronger effect = higher value;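 also: cells exposed to compound for four days; 0% = vehicle DMSO and 100% = killing by high DMSO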
# [13] = growth inhibition, single agents and combos, LFS_MB_2R, cell-based, cisplatin combos, synergistic combos for chromothripsis tumors (AID 1671457); settings: LFS_MB_2R medulloblastoma cells, stronger effect = higher value;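 also: cells exposed to compound for four days before readout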
# [14] = growth inhibition, MDA-MB-436, cell-based, BGB or cisplatin combos, synergistic combos for chromothripsis tumors (AID 1671458; call rule not given here;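 also: cells exposed for 96 hours; 0% = vehicle DMSO and 100% = killing by high DMSO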); settings: MDA-MB-436 breast carcinoma growth inhibition, drug combinations, stronger effect = higher value
# [15] = UWB1.289_BRCA1 ovarian cancer growth, cell-based, BGB or cisplatin combinations (AID 1671459); settings: UWB1.289 BRCA1 ovarian carcinoma, drug combinations, stronger effect = higher value
# [16] = drug combination toxicity in non-malignant astrocytes – cell-based, BGB or cisplatin IC20 combos, cytotoxicity control for chromothriptic childhood tumor combination screen (AID 1671460); settings: Human astrocytes, viability inhibition, drug combinations, at 0.5 µM, stronger effect = higher value;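 also: cells exposed to compounds for 96 hours before viability readout; 0% = vehicle and 100% = killing control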
# [17] = BT084 cell growth, single and combined drugs, ICGC_MB145, cisplatin and BGB IC40 combos (AID 1671461); settings: BT084 medulloblastoma cells, drug combinations, stronger effect = higher value;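 also: cells exposed to drugs for 96 hours; 0% = vehicle DMSO and 100% = high DMSO full killing control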
# [18] = RCMB18 cell growth, single agent and combined, cisplatin and BGB IC40 combos (AID 1671462); settings: RCMB18 medulloblastoma cells, stronger effect = higher value;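 also: cells exposed to compound for four days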
# [19] = CRL1545 cell growth, single agent and combined, cisplatin and BGB IC20 combos (AID 1671464); settings: CRL1545 osteosarcoma cells, stronger effect = higher value;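 also: cells exposed to compound for 96 hours before readout; 0% = vehicle DMSO and 100% = high DMSO killing control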
# [20] = compounds altering circadian rhythm period length – cell-based, LOPAC library, luminescence reporter (AID 2774; call rule not given here;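 also: values are relative to mean of DMSO wells on each plate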); settings: circadian reporter cells, at 7 µM, actives lie on both sides
# [21] = tested on: Hepatitis C virus NS3 helicase; experiment: blockers of NS3h binding to ssDNA – biochemical, fluorescence polarization, LOPAC1280 library, primary screen (AID 687035; in the data active = inhibition above about 37%); settings: Purified HCV NS3 helicase, Cy5-dT15 ssDNA binding fluorescence polarization; stronger effect = higher value; concentration not given here
# [22] = compounds altering Cy5-DNA-NS3h complex signal – biochemical, LOPAC1280, artefact control for HCV NS3 helicase inhibitor project (AID 687037; call rule not given here); settings: Cy5-DNA-NS3h complex fluorescence interference counterscreen
# [23] = blockers of cellular phospholipid synthesis – cell-based, LOPAC library, screen 4, primary screen (AID 1347384; call rule not given here); settings: animal cells, phospholipid biosynthesis inhibition screen; at 10 µM
# [24] = galactose survival enhancers in mitochondrial complex I cybrids – cell-based, galactose medium, ATP luminescence, primary screen (AID 1645843;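 active = z-score of at least 1.8 in each of two replicates, scored against plate mean and spread of sample wells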;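 also: positive z means more ATP and so rescue of galactose-driven cybrid death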); settings: complex I mutant cybrid cells, 72 h, stronger effect = higher value
# [25] = stronger effect = lower value, cell number ratio, induced over uninduced
# [26] = measured here: relative caspase fold change +Dox/-Dox
# [27] = measured here: total cells with miR-34 induction, stronger effect = lower value
# [28] = measured here: total cells without miR-34 induction
# [29] = measured here: combination with BGB IC40, at 0.05 µM
# [30] = measured here: with BGB IC20 combination, at 0.5 µM
# [31] = measured here: with cisplatin IC20 combination, at 0.5 µM
# [32] = measured here: combination with cisplatin, at 0.5 µM
# [33] = measured here: combination with cisplatin, at 5 µM
compound,measurement,setting,value
Nc1nc2n[nH]nc2c(=O)[nH]1,survival,[1],1.83 (inactive)
same,parasite load remaining,[2],236% (inactive) and 549% (inactive)
same,viability,[2],41.1% and 96.1%
same,fold change,[3]; [25],0.89 (inactive) and 0.844 (inactive)
same,fold change,[3]; [26],1.24 and 2.05
same,cell count,[3]; [27],3000 and 5470
same,cell count,[3]; [28],3360 and 6490
same,z-score,"[4]; MELAS cybrid survival, CellTiter-Glo 48 h, stronger effect = higher value",-0.244 (inactive) and -0.54 (inactive)
same,z-score,"[4]; Rieske KO mouse fibroblast survival, CellTiter-Glo 72 h",-0.138 and -0.665
same,inhibition,"[5]; at 0.5 µM, stronger effect = higher value",-21.3% (inactive)
same,inhibition,"[5]; measured here: combination with BGB IC20, at 0.005 µM",-4.53%
same,inhibition,"[5]; measured here: combination with BGB IC40, at 0.005 µM",-37%
same,inhibition,[5]; [29],-34.6%
same,inhibition,"[5]; measured here: combination with cisplatin, at 0.5 µM, stronger effect = higher value",-31.1%
same,inhibition,"[5]; measured here: combination with cisplatin, at 5 µM, stronger effect = higher value",8.39%
same,inhibition,"[6]; BGB combo, at 5 µM",20.7%
same,inhibition,[6]; at 0.5 µM,-10.2% (inactive)
same,inhibition,"[6]; cisplatin combo, at 5 µM",6.45%
same,inhibition,[6]; [30],-12.8%
same,inhibition,[6]; [31],-5.82%
same,inhibition,"[6]; single agent, at 5 µM",42.1%
same,inhibition,"[7]; BGB IC20 combo, at 0.005 µM",-1.82%
same,inhibition,"[7]; BGB IC40 combo, at 0.005 µM",-9.06%
same,inhibition,"[7]; BGB IC40 combo, at 0.05 µM",29.3%
same,inhibition,[7]; at 0.5 µM,-25% (inactive)
same,inhibition,"[7]; cisplatin combo, at 0.05 µM",27.3%
same,inhibition,"[7]; cisplatin combo, at 0.5 µM",-32.9%
same,inhibition,"[7]; cisplatin combo, at 5 µM",-42%
same,inhibition,"[7]; measured here: 5 uM single agent, at 5 µM",-12.8%
same,inhibition,[8]; at 0.5 µM,-9.31% (inactive)
same,inhibition,[8]; [29],-15.8%
same,inhibition,[8]; [32],-8.27%
same,inhibition,[8]; [33],12.9%
same,inhibition,[9]; at 0.5 µM,-22.9% (inactive)
same,inhibition,"[9]; measured here: with BGB IC20, at 0.5 µM",-34.4%
same,inhibition,"[9]; measured here: with BGB IC20, at 5 µM",1.91%
same,inhibition,"[9]; measured here: with cisplatin IC20, at 0.5 µM",-27.1%
same,inhibition,"[9]; measured here: with cisplatin IC20, at 5 µM",-19.1%
same,inhibition,"[9]; single agent, at 5 µM",1.86%
same,inhibition,[10]; at 0.5 µM,-27.1% (inactive)
same,inhibition,"[10]; measured here: combination with BGB at IC20, at 0.5 µM",-20.7%
same,inhibition,"[10]; measured here: combination with cisplatin at IC20, at 0.5 µM",-21.9%
same,inhibition,[11]; at 0.5 µM,19.3% (inactive)
same,inhibition,"[11]; measured here: combo with BGB at IC20, at 0.5 µM",16.1%
same,inhibition,"[11]; measured here: combo with cisplatin at IC20, at 0.5 µM",19.7%
same,inhibition,[12]; at 0.5 µM,32.6% (inactive)
same,inhibition,"[12]; measured here: inhibition with BGB combination, at 0.05 µM",-18.7%
same,inhibition,"[12]; measured here: inhibition with cisplatin combination, at 0.05 µM",7.62%
same,inhibition,[13]; at 0.5 µM,-9.15% (inactive)
same,inhibition,[13]; [32],-13.8%
same,inhibition,[13]; [33],-35.4%
same,inhibition,[14]; at 0.5 µM,-11.4% (inactive)
same,inhibition,"[14]; measured here: BGB combination, at 0.5 µM",-12.2%
same,inhibition,"[14]; measured here: BGB combination, at 5 µM",-5.12%
same,inhibition,"[14]; measured here: cisplatin combination, at 0.5 µM",-17.5%
same,inhibition,"[14]; measured here: cisplatin combination, at 5 µM",11.7%
same,inhibition,"[15]; BGB combination, concentration series, at 5 µM",85.1%
same,inhibition,[15]; at 0.5 µM,38.3% (inactive)
same,inhibition,"[15]; cisplatin combination, concentration series, at 5 µM",92.1%
same,inhibition,[16],3.68% (inactive)
same,inhibition,[16]; measured here: combo with BGB IC20,0.254%
same,inhibition,[16]; measured here: combo with cisplatin IC20,6.71%
same,inhibition,[17]; at 0.5 µM,-32% (inactive)
same,inhibition,"[17]; cisplatin combination, at 0.5 µM",-3.22%
same,inhibition,"[17]; cisplatin combination, at 5 µM",22.6%
same,inhibition,"[17]; measured here: BGB IC40 combination 0.05 uM, at 0.05 µM",-14%
same,inhibition,"[17]; single agent, at 5 µM",6.12%
same,inhibition,[18]; at 0.5 µM,-14.7% (inactive)
same,inhibition,"[18]; cisplatin combo, at 5 µM",33.1%
same,inhibition,"[18]; measured here: BGB IC40 combination, at 0.05 µM",-43.3%
same,inhibition,[18]; [32],3.47%
same,inhibition,"[18]; single agent, at 5 µM",22.1%
same,inhibition,[19]; at 0.5 µM,-20.1% (inactive)
same,inhibition,[19]; [30],-2.71%
same,inhibition,[19]; [31],-31.6%
same,inhibition,"[19]; single agent, at 0.05 µM",-28.1%
same,inhibition,"[19]; single agent, at 5 µM",32.5%
COc1cc(CNC(=O)CCCCCCC(C)C)ccc1O,period change,[20],0.135 h (inactive)
same,inhibition,[21],-5% (inactive)
same,fluorescence ratio (interference),[22],1 (inactive)
same,fold change,[3]; [25],1.08 (inactive) and 1.04 (inactive)
same,fold change,[3]; [26],0.866 and 1.07
same,cell count,[3]; [27],10600 and 5720
same,cell count,[3]; [28],9840 and 5480
same,outcome,[23],inactive
same,z-score,[24],-0.085 (inactive)
